# Data from PubChem BioAssay (Tox21).
# Results filed as inconclusive are left out. Activity calls are given as the source filed them. The call rests on the fitted dose curve.
# Target: Thyrotropin receptor (Homo sapiens) (UniProt P16473)
# Test: qHTS assay to identify small molecule agonists of the thyroid stimulating hormone receptor (TSHR) signaling pathway (AID 1224843); further: nearly all actives have a fitted effect of over 45% in size
# Details: TSHR-HEK293 cells, cAMP HTRF, agonist mode, 30 min; series mostly up to 92.4 µM; activation: at the top concentration
# Description: National Center for Advancing Translational Sciences [NCATS]
# NIH Chemical Genomics Center [NCGC]
# U.S. Environmental Protection Agency [EPA]
# National Institutes of Environmental Health Sciences [NIEHS]
# National Toxicology Program [NTP]
# U.S. Food and Drug Administration [FDA]
# TSHR is the receptor for thyrotropin (thyroid stimulating hormone or TSH), a member of the glycoprotein hormone family. TSH is released by the anterior pituitary gland and is the main regulator of thyroid gland growth and development. Upon binding circulating thyrotropin, a G-protein signal cascade activates adenylyl cyclase and […] cAMP concentration is increased. cAMP is a key second messenger involved extensively in cellular signal transduction pathways associated with the majority of G-protein coupled receptors (GPCRs). The activation of these GPCRs by neurotransmitters, lipids, nucleotides, peptides and hormones results in the activation or the inhibition of plasma membrane-bound adenylate cyclase through heterotrimeric G-proteins. A cell-based TSHR assay was used to screen the Tox21 10K library for compounds that can modulate TSHR in agonist mode.
# Tox21 Assay Protocol Summary:
# TSHR-Hek293 cells were dispensed at 800 cells/4uL/well in 1536-well white plates using a Multidrop dispenser. […] The plates were incubated at room temperature for 30 min. 2.5 ul/well of cAMP-d2 and 2.5ul/well of anti-cAMP-cryptate was added respectively into the assay plates using a Flying Reagent Dispenser. After 1 hr incubation at room temperature, the fluorescence intensity in the plates was measured using an Envision plate reader. Each test compound was measured at 15 concentrations and in triplicates.
# On the % scale 0 is the no-effect control and ±100 the full control effect; potency means the concentration at half of the fitted maximal effect.
# Sequence of Thyrotropin receptor (Homo sapiens) (P16473 whole entry, looked up): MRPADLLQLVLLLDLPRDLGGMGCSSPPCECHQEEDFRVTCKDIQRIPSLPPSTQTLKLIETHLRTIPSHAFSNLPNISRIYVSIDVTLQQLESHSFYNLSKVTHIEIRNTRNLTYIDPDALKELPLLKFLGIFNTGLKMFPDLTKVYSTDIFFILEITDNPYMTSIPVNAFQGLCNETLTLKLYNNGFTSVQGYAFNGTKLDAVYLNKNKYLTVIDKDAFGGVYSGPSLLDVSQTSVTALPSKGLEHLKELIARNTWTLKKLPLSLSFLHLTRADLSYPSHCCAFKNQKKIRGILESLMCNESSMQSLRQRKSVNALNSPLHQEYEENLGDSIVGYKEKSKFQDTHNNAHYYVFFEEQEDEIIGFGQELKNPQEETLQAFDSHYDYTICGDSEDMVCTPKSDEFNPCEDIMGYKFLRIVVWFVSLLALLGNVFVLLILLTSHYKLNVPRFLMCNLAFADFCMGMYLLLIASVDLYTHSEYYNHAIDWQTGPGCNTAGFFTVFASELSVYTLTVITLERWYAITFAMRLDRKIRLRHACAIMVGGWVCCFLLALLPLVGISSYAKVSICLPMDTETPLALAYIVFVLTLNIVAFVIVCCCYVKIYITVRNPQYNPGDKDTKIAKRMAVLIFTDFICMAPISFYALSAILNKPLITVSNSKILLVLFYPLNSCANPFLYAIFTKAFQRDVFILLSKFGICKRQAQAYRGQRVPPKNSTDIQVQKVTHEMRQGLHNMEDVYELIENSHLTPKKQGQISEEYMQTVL
Structure (SMILES),activation,Potency
CCOc1ccc(NS(=O)(=O)c2ccc(N)cc2)nn1,7.42% [at 42.5 µM] (inactive),
Cc1cn([C@@H]2O[C@H](CO)[C@@H](O)[C@@H]2F)c(=O)[nH]c1=O,-2.01% [at 42.5 µM] (inactive),
Cc1cc2nc(N)sc2cc1C,-13.8% (inactive),
CN1CCN(C2=Nc3cc(F)ccc3Cc3ccccc32)CC1,-2.52% [at 42.5 µM] (inactive),
O=C1Nc2ccc([N+](=O)[O-])cc2C1=O,6.07% (inactive),
O=C1CCCCC1C1CCCCC1 (stereo not given),-0.838% (inactive),
C[C@@H](N)C(=O)O,-14.1% [at 42.5 µM] (inactive),
Cc1onc(-c2ccccc2)c1C(=O)Cl,5.91% [at 42.5 µM] (inactive),
Nc1ccc2ccccc2c1S(=O)(=O)O,-29.7% (inactive),
C[C@]12CCC(=O)C=C1CC[C@@H]1[C@@H]2CC[C@@]2(C)[C@H]1CC[C@]2(O)C(=O)CO,5.01% [at 42.5 µM] (inactive),
NC(Cc1ccc(F)cc1)C(=O)O (stereo not given),1.31% [at 8.39 µM] (inactive),
CC(CNC1CCCCC1)OC(=O)c1ccccc1 (stereo not given),-8.89% [at 42.5 µM] (inactive),
CC(=O)N(CC(O)CN(C(C)=O)c1c(I)c(C(=O)NCC(O)CO)c(I)c(C(=O)NCC(O)CO)c1I)c1c(I)c(C(=O)NCC(O)CO)c(I)c(C(=O)NCC(O)CO)c1I (stereo not given),13.4% [at 42.5 µM] (inactive),
O=C(O)[C@@H](O)[C@H](O)[C@H](O)[C@@H](O)C(=O)O,2.65% [at 42.5 µM] (inactive),
CC1=CC(=O)CC(C)(C)C1=O,3.04% (inactive),
O=C(O)C(=O)Cc1c[nH]c2ccccc12,7.28% (inactive),
NS(=O)(=O)c1cc(-c2nn[nH]n2)c(NCc2cccs2)cc1Cl,1.26% [at 42.5 µM] (inactive),
CCCOCCC,5.81% (inactive),
CC(=O)OC(C)OC(C)=O,-1.3% (inactive),
Cc1nc(-c2ccccn2)ncc1C(=O)Nn1cc(C)c2cc(F)ccc21,9.41% (inactive),

Structure (SMILES),activation,Potency
COC(=O)C(C)O (stereo not given),-8.67% (inactive),
C=CCCC=C,2.13% (inactive),
O=C(CC(=O)C(F)(F)F)c1ccccc1,,17.5 µM (active)
CC(C)O,4% (inactive),
CCCCCCn1c(=O)c2c(ncn2C)n(C)c1=O,-4.18% [at 42.5 µM] (inactive),
CN1CCN(C2=Nc3ccccc3Oc3ccc(Cl)cc32)CC1,-5.53% [at 42.5 µM] (inactive),
COC(C)CCO (stereo not given),-2.24% (inactive),
CN(CC1(C)CCCO1)S(=O)(=O)c1ccc(Cl)c(S(N)(=O)=O)c1 (stereo not given),17.5% [at 42.5 µM] (inactive),
CCOC(=O)C(Br)c1ccccc1 (stereo not given),-6.41% (inactive),
CN(C)Cc1ccccc1,-2.19% (inactive),
CCN(CC)CCNC(=O)COc1ccc(Cl)cc1,-1.42% [at 42.5 µM] (inactive),
CCCNC(C)C(=O)Nc1c(C)csc1C(=O)OC (stereo not given),0.107% [at 42.5 µM] (inactive),
OCCN1CCN(CCO)CC1,-1.71% (inactive),
O=[N+]([O-])c1nccn1CO[C@@H](CO)[C@H](O)CO,-0.352% [at 42.5 µM] (inactive),
C[C@@H]1CN(c2c(F)c(N)c3c(=O)c(C(=O)O)cn(C4CC4)c3c2F)C[C@H](C)N1,4.51% [at 19 µM] (inactive),
CC(C)Nc1nc(N)nc(Cl)n1,3.34% (inactive),
CS(=O)(=O)c1ccc([C@@H](O)[C@@H](CF)NC(=O)C(Cl)Cl)cc1,14.8% [at 42.5 µM] (inactive),
CC(C)(C)c1ccc(OC(=O)c2ccccc2O)cc1,-12.1% (inactive),
Cc1nnc(SCC2=C(C(=O)O)N3C(=O)[C@@H](NC(=O)Cn4cnnn4)[C@H]3SC2)s1,-1.21% [at 42.5 µM] (inactive),
COc1ccc2nc(NC(=O)Nc3ccccc3)sc2c1,5.88% [at 42.5 µM] (inactive),
